Here are results for 10 compounds from PubChem BioAssay (EPA / NIEHS).

What is called AC50 is the concentration at which the activity in the assay is half-maximal.

Several values for one entry are separate records, joined by “and”; a condition that tells them apart may be missing. Equal values may be shown once. Activity calls are given as the source filed them. The calls were made as follows: active = hit-call score of the fitted dose curve at least 0.9, where 1 is the maximum; inactive = score below 0.9.

The target of assay [1] is Heat shock factor protein 1 (Homo sapiens) (UniProt Q00613). Nature of the assay: ATG_HSE_CIS: Attagene CIS-FACTORIAL HepG2 Assay for human Heat Shock Transcription Factor 1 (HSE) (AID 2282953). As to conditions: HepG2 HSE cis-reporter, Attagene RNA transcription; actives raise or lower the signal. The method in brief:
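After a 24 h incubation with test chemical, transfected HepG2 cells were harvested for RNA; reporter transcripts were measured by RT-PCR and capillary electrophoresis. Values reflect gain or loss of signal relative to DMSO.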

The nature of assay [2]: ATG_NF_kB_CIS: Attagene CIS-FACTORIAL HepG2 Assay for human Nuclear Factor Kappa B (NF-kB) (AID 2282991). As to conditions: HepG2 Attagene cis-factorial NF-kB reporter mRNA; actives raise or lower the signal. The method in brief:
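HepG2 cells transfected with cis-promoter-driven reporter units, so endogenous transcription factor activity is measured. Reporter mRNA quantified 24 h after dosing by RT-PCR and capillary electrophoresis, with bidirectional fitting against DMSO.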

Read-out in assay [3]: C-C motif chemokine 2 (Homo sapiens) (UniProt P13500)
The experiment in a line: BSK_KF3CT_MCP1: BioMAP Diversity Plus: KF3CT Assay for Monocyte Chemoattractant Protein 1 (MCP1/CCL2) Biomarker Activity (AID 2283073). As to conditions: primary human keratinocytes with fibroblasts; actives raise or lower the signal. The method in brief:
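KF3CT skin co-culture (keratinocytes/foreskin fibroblasts), 24 h post-dose; MCP-1 by ELISA; gain/loss of signal fit bidirectionally vs DMSO baseline.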

Read-out in assay [4]: Matrix Metallopeptidase 9 (MMP9), MMP9 (gene 4318)
The experiment in a line: BSK_KF3CT_MMP9: BioMAP Diversity Plus: KF3CT Assay for Matrix Metallopeptidase 9 (MMP9) Biomarker Activity (AID 2283074).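 As to AC50: MMP9 protein level quantified by ELISA in the co-culture.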 As to conditions: primary human keratinocytes with fibroblasts; actives raise or lower the signal. The gist of the method:
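Human keratinocyte/foreskin fibroblast co-culture; compound added; 24 h; MMP-9 by ELISA; bidirectional fit vs DMSO baseline.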

Read-out in assay [5]: urokinase plasminogen activator (uPA), PLAU (gene 5328)
Nature of the assay: BSK_KF3CT_uPA: BioMAP Diversity Plus: KF3CT Assay for urokinase plasminogen activator (uPA) Biomarker Activity (AID 2283075). The conditions noted are these: primary human keratinocytes with fibroblasts; actives raise or lower the signal. The method in brief: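 ELISA readout of uPA, analyzed for signal gain or loss relative to DMSO, from a human primary keratinocyte–foreskin fibroblast co-culture measured 24 h after chemical treatment.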

Assay [6] is described as follows: BSK_LPS_SRB: Viability Assessment in the BioMAP Diversity Plus: LPS Assay (AID 2283079).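 Also: total protein by sulforhodamine B absorbance as a cytotoxicity measure; measured one day after compound addition; fitted in both directions against DMSO so loss or gain of signal counts.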 The conditions noted are these: primary human HUVEC with PBMC. The method in brief: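 HUVEC + PBMC co-culture, LPS-stimulated; compound 24 h. 10% TCA fix, 0.1% SRB stain, A560. Bidirectional fit vs DMSO.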
Read-out in assay [7]: Tumor necrosis factor (Homo sapiens) (UniProt P01375)
The experiment in a line: BSK_LPS_TNFa: BioMAP Diversity Plus: LPS Assay for Tumour Necrosis Factor alpha (TNFa) Biomarker Activity (AID 2283085). The conditions noted are these: primary human HUVEC with PBMC; actives raise or lower the signal. The method in brief:
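Primary human vascular co-culture of HUVEC and PBMC; TNFa ELISA 24 h after treatment, analysed as increase or decrease relative to DMSO control.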

Read-out in assay [8]: Vascular cell adhesion molecule 1 (VCAM1), VCAM1 (gene 7412)
The experiment in a line: BSK_LPS_VCAM1: BioMAP Diversity Plus: LPS Assay for Vascular cell adhesion molecule 1 (VCAM1) Biomarker Activity (AID 2283086). As to conditions: primary human HUVEC with PBMC; actives raise or lower the signal. The method in brief:
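Primary human vascular co-culture (umbilical vein endothelium plus PBMC) stimulated with LPS received chemical; 24 h later VCAM-1 was read by ELISA. Overt cytotoxicity was assessed by sulforhodamine B staining of parallel cultures at the same time point.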

Read-out in assay [9]: CD38, CD38 (gene 952)
The experiment in a line: BSK_SAg_CD38: BioMAP Diversity Plus: SAg Assay for CD38 Biomarker Activity (AID 2283087). As to conditions: primary human HUVEC with PBMC; actives raise or lower the signal. The gist of the method: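 Fluorescence ELISA of cell-surface CD38 served as the read-out, with either increase or decrease fitted against DMSO controls. Cells were a human umbilical vein endothelium plus PBMC co-culture under SEB/TSST-1 stimulation, measured 24 h after dosing.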

Read-out in assay [10]: Monocyte Chemoattractant Protein-1 (MCP1), CCL2 (gene 6347)
Nature of the assay: BSK_SAg_MCP1: BioMAP Diversity Plus: SAg Assay for Monocyte Chemoattractant Protein-1 (MCP1) Biomarker Activity (AID 2283090). The conditions noted are these: primary human HUVEC with PBMC; actives raise or lower the signal. The gist of the method: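 MCP-1 levels in the endothelial–PBMC SAg co-culture were quantified by ELISA at 24 h post-dosing; both increases and decreases versus DMSO scored. Cytotoxicity monitored by SRB total protein in parallel cultures.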

Read-out in assay [11]: E-selectin (Homo sapiens) (UniProt P16581)
The experiment in a line: BSK_SAg_Eselectin: BioMAP Diversity Plus: SAg Assay for Eselectin Biomarker Activity (AID 2283091). The conditions noted are these: primary human HUVEC with PBMC; actives raise or lower the signal. The method in brief:
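E-selectin ELISA readout at 24 h post-dosing in human umbilical vein endothelial cell/PBMC co-culture; gain or loss of signal fitted relative to DMSO baseline.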

Read-out in assay [12]: Interleukin-8 (IL8), CXCL8 (gene 3576)
The experiment in a line: BSK_SAg_IL8: BioMAP Diversity Plus: SAg Assay for Interleukin-8 (IL8) Biomarker Activity (AID 2283094). As to conditions: primary human HUVEC with PBMC; actives raise or lower the signal. The gist of the method:
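In this co-culture of human umbilical vein endothelium with peripheral blood mononuclear cells, IL-8 is assayed by ELISA at 24 h. DMSO serves as baseline for bidirectional curve fitting.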

Assay [13] is described as follows: BSK_SAg_Proliferation: Cell Proliferation Assessment in the BioMAP Diversity Plus: SAg Assay (AID 2283095).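 Also: relative cell number as total protein by SRB absorbance in sub-confluent culture.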 As to conditions: primary human HUVEC with PBMC. The gist of the method:
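Readout is SRB-stained protein (560 nm) in a primary human HUVEC and PBMC co-culture; sub-confluent cultures are read at 96 h. Activity is fitted bidirectionally using DMSO as baseline.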

Assay [14] in a line: BSK_SAg_SRB: Viability Assessment in the BioMAP Diversity Plus: SAg Assay (AID 2283096).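 Also: cells read one day after compound addition; hits may be either gain or loss of signal compared with DMSO.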 As to conditions: primary human HUVEC with PBMC. The method in brief: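 Total protein by sulforhodamine B staining, 24 h after dosing, in HUVEC–PBMC co-culture; DMSO-referenced bidirectional fitting.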
Read-out in assay [15]: Monokine induced gamma interferon (MIG), CXCL9 (gene 4283)
The experiment in a line: BSK_KF3CT_MIG: BioMAP Diversity Plus: KF3CT Assay for Monokine induced gamma interferon (MIG) Biomarker Activity (AID 2284248). The conditions noted are these: primary human keratinocytes with fibroblasts. The method in brief:
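ELISA read-out of MIG after 24 h chemical exposure of human skin primary co-culture (keratinocytes, foreskin fibroblasts). Gain of signal relative to DMSO negative control was analysed.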

Read-out in assay [16]: Plasminogen activator inhibitor-1 (PAI1), SERPINE1 (gene 5054)
Nature of the assay: BSK_KF3CT_PAI1: BioMAP Diversity Plus: KF3CT Assay for Plasminogen activator inhibitor-1 (PAI1) Biomarker Activity (AID 2284252). The conditions noted are these: primary human keratinocytes with fibroblasts. The method in brief:
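Signal is PAI-1 detected by ELISA in a human skin-derived keratinocyte/fibroblast co-culture, 24 h after dosing; DMSO served as negative control and baseline.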

Read-out in assay [17]: Interleukin-8 (IL8), CXCL8 (gene 3576)
The experiment in a line: BSK_KF3CT_IL8: BioMAP Diversity Plus: KF3CT Assay for Interleukin-8 (IL8) Biomarker Activity (AID 2284254). The conditions noted are these: primary human keratinocytes with fibroblasts. The method in brief: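 IL-8 read-out: ELISA, 24 h post-dose, human skin primary co-culture (keratinocytes + foreskin fibroblasts). DMSO = baseline; positive-direction fit.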

Read-out in assay [18]: Interleukin-8 (IL8), CXCL8 (gene 3576)
Nature of the assay: BSK_BE3C_IL8: BioMAP Diversity Plus: BE3C Assay for Interleukin-8 (IL8) Biomarker Activity (AID 2284280). The conditions noted are these: primary human bronchial epithelial cells. The method in brief: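 IL-8 signal gain, normalised to DMSO vehicle, was scored after a 24 h chemical exposure of primary human bronchial epithelial cells, with detection by ELISA.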

Read-out in assay [19]: Plasminogen activator inhibitor-1 (PAI1), SERPINE1 (gene 5054)
The experiment in a line: BSK_CASM3C_PAI1: BioMAP Diversity Plus: CASM3C Assay for Plasminogen activator inhibitor-1 (PAI1) Biomarker Activity (AID 2284284).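 Also: PAI-1 protein level measured by ELISA 24 h after dosing.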 As to conditions: primary human coronary artery smooth muscle cells.

Read-out in assay [20]: Intercellular Adhesion Molecule 1 (ICAM1), ICAM1 (gene 3383)
Nature of the assay: BSK_hDFCGF_ICAM1: BioMAP Diversity Plus: hDFCGF Assay for Intercellular Adhesion Molecule 1 (ICAM1) Biomarker Activity (AID 2284287). As to conditions: primary human foreskin fibroblasts. The method in brief:
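Primary human foreskin fibroblasts (hDFCGF system) dosed with chemical; ICAM-1 quantified by ELISA at 24 h relative to DMSO. Parallel SRB total-protein staining to assess overt cytotoxicity.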

Chain of Tumor necrosis factor (Homo sapiens) (P01375 whole entry, looked up): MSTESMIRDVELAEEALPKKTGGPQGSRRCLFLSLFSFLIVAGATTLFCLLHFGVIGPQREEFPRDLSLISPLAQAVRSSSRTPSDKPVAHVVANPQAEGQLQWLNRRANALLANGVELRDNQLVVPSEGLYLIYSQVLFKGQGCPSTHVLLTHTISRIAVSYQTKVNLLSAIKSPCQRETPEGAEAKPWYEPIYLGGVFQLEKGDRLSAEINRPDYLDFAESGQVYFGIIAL
Chain of Heat shock factor protein 1 (Homo sapiens) (Q00613 whole entry, looked up): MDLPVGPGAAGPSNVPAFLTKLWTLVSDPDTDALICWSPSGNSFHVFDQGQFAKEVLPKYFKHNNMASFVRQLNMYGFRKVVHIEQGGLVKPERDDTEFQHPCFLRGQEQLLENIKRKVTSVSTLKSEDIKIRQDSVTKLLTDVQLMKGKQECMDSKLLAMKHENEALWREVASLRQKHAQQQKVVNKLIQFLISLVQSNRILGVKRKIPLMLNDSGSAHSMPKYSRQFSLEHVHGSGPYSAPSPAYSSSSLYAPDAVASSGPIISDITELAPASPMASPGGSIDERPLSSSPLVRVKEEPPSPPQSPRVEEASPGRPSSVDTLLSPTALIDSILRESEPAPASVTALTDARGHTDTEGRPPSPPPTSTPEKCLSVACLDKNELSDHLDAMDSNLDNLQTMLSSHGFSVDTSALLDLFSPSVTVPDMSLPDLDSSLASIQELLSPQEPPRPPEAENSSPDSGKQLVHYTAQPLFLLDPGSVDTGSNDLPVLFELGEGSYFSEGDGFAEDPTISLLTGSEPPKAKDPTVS
Chain of E-selectin (Homo sapiens) (P16581 whole entry, looked up): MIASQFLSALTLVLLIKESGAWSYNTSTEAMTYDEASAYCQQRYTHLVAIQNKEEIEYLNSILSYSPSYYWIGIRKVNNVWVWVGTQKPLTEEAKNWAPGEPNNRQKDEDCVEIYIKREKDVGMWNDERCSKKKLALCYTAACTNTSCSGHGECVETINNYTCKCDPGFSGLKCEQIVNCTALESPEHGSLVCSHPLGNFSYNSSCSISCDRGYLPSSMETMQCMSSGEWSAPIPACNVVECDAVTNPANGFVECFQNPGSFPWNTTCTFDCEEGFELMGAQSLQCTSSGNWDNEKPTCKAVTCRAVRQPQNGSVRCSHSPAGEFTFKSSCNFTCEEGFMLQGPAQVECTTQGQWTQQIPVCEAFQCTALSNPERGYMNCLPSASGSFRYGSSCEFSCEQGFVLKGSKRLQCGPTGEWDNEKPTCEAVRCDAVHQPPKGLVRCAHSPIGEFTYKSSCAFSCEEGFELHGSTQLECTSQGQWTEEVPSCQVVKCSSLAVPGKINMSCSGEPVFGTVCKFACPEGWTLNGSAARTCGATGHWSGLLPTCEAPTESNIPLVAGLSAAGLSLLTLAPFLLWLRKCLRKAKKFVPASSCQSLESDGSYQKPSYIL

As for `Oc1ccc(Oc2ccccc2)cc1`, the outcome in assay [1] and in [2] was inactive.

In the case of `CCC[Si](OC(C)=O)(OC(C)=O)OC(C)=O`, the outcome in assay [3], in assay [4], in [5], in assay [6], in assay [7] and in assay [8] was inactive. Besides, the outcome in [9], in [10], in [11], in assay [12], in [13] and in assay [14] was inactive. In addition, the result in assay [15], in assay [16], in assay [17], in assay [18], in [19] and in assay [20] was inactive.

Consider `CCO[Si](OCC)(OCC)c1ccccc1`, for which the outcome in assay [1] was inactive.

Consider `N#CCN(CC#N)CCN(CC#N)CC#N`, for which the compound was classed as inactive in assay [1] and in assay [2].

On to `COc1cc(CNC(=O)CCCC/C=C/C(C)C)ccc1O`, for which the outcome in assay [3], in assay [4], in assay [5], in assay [6], in assay [7] and in [8] was inactive. The result in assay [9], in assay [10], in assay [11], in [12], in assay [13] and in assay [14] was inactive. Besides, the outcome in assay [15], in assay [16], in [17], in [18], in assay [19] and in [20] was inactive.

`COc1ccccc1Oc1c(NS(=O)(=O)c2ccc(C(C)(C)C)cc2)nc(-c2ncccn2)nc1OCCO`: the result in assay [3], in [4], in assay [5], in assay [6], in [7] and in assay [8] was inactive. The result in assay [9], in assay [10], in [11], in [12], in assay [14] and in assay [15] was inactive. The outcome in assay [16], in assay [17], in assay [18], in assay [19] and in assay [20] was inactive. Further, in assay [13], the AC50 was 6.88 µM (active) and 8.61 µM (active).

For `Cc1ccnc(N)c1`, the compound was called inactive in [1] and in assay [2].

As for `CC(C)C1OCCN1CCOC(=O)NCCCCCCNC(=O)OCCN1CCOC1C(C)C` (stereo not drawn), the outcome in assay [3], in assay [4], in assay [5], in assay [6], in assay [7] and in assay [8] was inactive. Further, the result in assay [9], in [10], in assay [11], in assay [12], in assay [13] and in [14] was inactive. The outcome in [15], in assay [16], in [17], in assay [18], in assay [19] and in assay [20] was inactive.

In the case of `OC(C(F)(F)F)(C(F)(F)F)C(O)(C(F)(F)F)C(F)(F)F`, the AC50 in assay [3] is 7.89 µM (active) and 7.97 µM (active); in [4] it was 43 µM (active) and 46.1 µM (active); in assay [6] it was 30.3 µM (active) and 24.3 µM (active); in assay [8], 21.9 µM (active) and 28.8 µM (active); in assay [9] it was 34.1 µM (active) and 21.9 µM (active); in [10] it was 43.3 µM (active) and 40.8 µM (active). Also, the AC50 was 23.3 µM (active) and 22.9 µM (active) in [11]; 30 µM (active) and 21.4 µM (active) in assay [12]; 22.9 µM (active) and 36.4 µM (active) in [13]; 26.9 µM (active) and 26.8 µM (active) in assay [14]; 45.2 µM (active) and 54.8 µM (active) in assay [15]; 36.1 µM (active) and 25.2 µM (active) in assay [16]. Moreover, the AC50 in assay [18] is 12.3 µM (active) and 11.5 µM (active). Further, the result in [5], in assay [7], in [17], in [19] and in assay [20] was inactive.

As to `CCCCCCOC(=O)CCCCCCCC(=O)OCCCCCC`, in assay [2], the compound was classed as inactive.
